Only some compounds are listed: those with a hit (about 2.4% of all), similar ones and a draw of the others.
Myc binder: binders of human c-Myc, primary screen, biochemical, small molecule microarray, anti-His fluorescence; actives 1.5% (n = 17,000); Myc proto-oncogene protein (Homo sapiens), P01106; His-c-Myc binding; calls only;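 active means spot fluorescence over background with P-value below 7% in all four replicate spots, showing protein binding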
Target sequence (P01106 whole entry, looked up): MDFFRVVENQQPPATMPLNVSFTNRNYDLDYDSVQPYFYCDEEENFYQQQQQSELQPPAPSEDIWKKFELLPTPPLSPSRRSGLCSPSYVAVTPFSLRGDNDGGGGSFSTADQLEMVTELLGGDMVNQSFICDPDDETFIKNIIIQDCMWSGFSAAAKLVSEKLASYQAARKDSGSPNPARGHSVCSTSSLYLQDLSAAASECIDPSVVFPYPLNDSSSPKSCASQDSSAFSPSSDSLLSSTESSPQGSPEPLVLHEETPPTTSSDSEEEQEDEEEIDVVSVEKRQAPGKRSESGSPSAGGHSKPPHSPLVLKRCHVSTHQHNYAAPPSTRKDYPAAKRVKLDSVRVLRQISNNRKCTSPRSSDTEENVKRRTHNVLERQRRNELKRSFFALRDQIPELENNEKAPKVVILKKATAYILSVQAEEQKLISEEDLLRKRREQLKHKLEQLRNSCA
NFkB SMM: binders of NF-kB p50 subunit, primary screen, biochemical, small molecule microarray, anti-His fluorescence. anti-His fluorescence binding. calls only. actives 1.3% (n = 17,000). AID 624139, 2012;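 active means spot fluorescence over background significantly raised, with a chance value under 7% in all four replicate spots of the compound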;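 further: probe protein is his-tagged human p50 processed subunit at 1 µg/ml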
STAT3 SMM: STAT3 binders, primary screen, biochemical, small molecule microarray, single point, set 2; calls only; AID 624138, 2012; His-STAT3 binding, anti-His fluorescence; Signal transducer and activator of transcription 3 (Homo sapiens), P40763; actives 0.2% (n = 17,000);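 active means compounds whose four printed spots each show fluorescence over background unusually high for their array block, chance value under 7%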
mut p53 SMM: binders of human mutant p53, primary screen, biochemical, small molecule microarray, anti-GST fluorescence; small molecule microarray binding; AID 624136, 2012; calls only; actives 0.4% (n = 17,000);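 active means compounds whose four printed spots each glow above background more than chance allows, each with a p-value under 7%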
Each line names hits and unclear results; the compound was inactive in the other large screens.

O=C(O)Cn1nnnc1-c1ccc(F)cc1	Myc binder active, NFkB SMM active
CCn1nccc1C(=O)Nc1nc2ccccc2n1CCN1CCCCC1	Myc binder active
C[C@@H]1CCCCO[C@@H](CN(C)C(=O)CCC(F)(F)F)[C@H](C)CN([C@@H](C)CO)C(=O)c2cc(NC(=O)CCC(F)(F)F)ccc2O1	Myc binder active, NFkB SMM active
O=C1N(Cc2ccccc2)Cc2ccccc2C[C@@]12N=C(c1ccc(OCCCO)cc1)O[C@H]2c1ccccc1	NFkB SMM active, mut p53 SMM active
CC(C)(CO)NCC(O)COc1ccccc1Cl (configuration not stated)	none
O=C1c2ccccc2C(=O)N1OS(=O)(=O)c1cccc2cccnc12	none
COc1ccccc1NC(=O)CSc1nc(-c2ccc(C)cc2)nc2c1COC(C)(C)C2	none
CCOC(=O)C1CCCCN1Cc1cccc([N+](=O)[O-])c1 (configuration not stated)	none
Cc1onc(-c2ccccc2)c1C(=O)N(CCC#N)CCC#N	none
O=C(NCc1cccnc1)c1ccc2c(c1)C(=O)N(CC1CCCO1)C2=O (configuration not stated)	none
COc1ccccc1C1=NN(C(=O)CCC(=O)O)C(c2ccco2)C1 (configuration not stated)	none
C[C@@H]1CCCCO[C@H](CN(C)C(=O)Nc2ccccc2)[C@H](C)CN([C@@H](C)CO)C(=O)c2cc(NC(=O)Nc3ccccc3)ccc2O1	none
COC(=O)C1=C(C)Nc2ncnn2C1c1cccc(OC)c1OCc1ccccc1 (configuration not stated)	none
C[C@@H]1CCCCO[C@@H](CN(C)C(=O)CCC(F)(F)F)[C@H](C)CN([C@@H](C)CO)C(=O)c2cc(NC(=O)Cc3ccccc3)ccc2O1	none
c1ccc2[nH]c(CCn3c4c(c5ccccc53)CCCC4)nc2c1	none
CC(C)NC(=O)N(C)C[C@@H]1OCCCC[C@H](C)Oc2ccc(NC(=O)Nc3cccc4ccccc34)cc2C(=O)N([C@@H](C)CO)C[C@H]1C	none
CC(C)Sc1nc2sc3c(c2c2nnc(SCC(=O)c4ccccc4)n12)CCCC3	none
COc1ccc(OC)c(-c2nc(C)sc2CC(=O)O)c1	none
C#C[C@]1(O)CC[C@H]2[C@@H]3CCC4=Cc5oncc5C[C@]4(C)[C@H]3CC[C@@]21C	Myc binder active (no result: mut p53 SMM)
CCc1cc(-c2n[nH]c(C)c2-c2nc(C)cs2)c(O)cc1OCc1ccc([N+](=O)[O-])cc1	none
C[C@H]1CCCCO[C@@H](CN(C)C(=O)Nc2ccccc2)[C@@H](C)CN([C@@H](C)CO)C(=O)c2cc(NC(=O)C3CCCCC3)ccc2O1	Myc binder active
COc1ccc(CN(C)C[C@H]2OCCCC[C@H](C)Oc3ccc(NC(=O)Nc4c(C)noc4C)cc3C(=O)N([C@H](C)CO)C[C@@H]2C)cc1	Myc binder active
COC(=O)c1c(NC(=S)NCc2ccco2)sc2c1CCC(C)C2 (configuration not stated)	none
O=C(CS(=O)(=O)c1ccc2ccccc2c1)c1cc2ccccc2oc1=O	Myc binder active
CC1OC(OC2C(CO)OC(OC(=O)[C@]34CCC(C)(C)CC3C3=CCC5[C@@]6(C)CC[C@H](OC7OC(C)C(OC8OCC(O)(COC9OCC(O)C(OC%10OCC(OC%11OCC(O)(CO)C%11O)C(O)C%10O)C9O)C8O)C(O)C7O)C(C)(C)C6CC[C@@]5(C)[C@]3(C)CC4)C(O)C2O)C(O)C(O)C1O (some centres not stated)	Myc binder active, NFkB SMM active
COc1cc2c(cc1OC)CN(C(=O)[C@@H]1[C@H]3C(=O)O[C@H](c4ccccc4)[C@H](c4ccccc4)N3[C@H](c3ccccc3OCCO)[C@@]13C(=O)Nc1ccc(C#CCNC(N)=O)cc13)CC2	NFkB SMM active
Cc1cc(C)nc(N(C#N)C(C(=O)c2ccccc2)c2ccccc2)n1 (configuration not stated)	none
C[C@H](CO)N1C[C@H](C)[C@@H](CN(C)C(=O)Nc2ccccc2)OCCCC[C@H](C)Oc2ccc(NC(=O)Nc3ccccc3)cc2C1=O	Myc binder active, NFkB SMM active
COc1ccc(-c2noc(CC(=O)O)c2-c2ccc(OC)cc2)cc1	Myc binder active
CNC[C@@H]1Oc2ccc(NC(=O)C3CC3)cc2C(=O)N([C@H](C)CO)C[C@H]1C	Myc binder active, NFkB SMM active
C=CC(C)(O)CC(/C=C(\C)CC(/C=C(\C)CCC=C(C)C)OC(C)=O)OC(C)=O (configuration not stated)	none
Cc1noc(C)c1NC(=O)Nc1ccc2c(c1)C(=O)N([C@H](C)CO)C[C@H](C)[C@@H](CN(C)C(=O)C1CCCCC1)OCCCC[C@H](C)O2	Myc binder active
C[C@@H]1CCCCO[C@H](CN(C)S(=O)(=O)c2ccccc2)[C@@H](C)CN([C@@H](C)CO)C(=O)c2cc(N(C)C)ccc2O1	NFkB SMM active
O=C(CN1C(=O)c2ccccc2S1(=O)=O)Nc1ccccc1Br	none
CC(C)NC(=O)N(C)C[C@@H]1Oc2ncc(C#Cc3ccc(C(F)(F)F)cc3)cc2C(=O)N([C@H](C)CO)C[C@@H]1C	Myc binder active, NFkB SMM active, mut p53 SMM active
CNC[C@@H]1Oc2ncc(-c3cc4ccccc4o3)cc2C(=O)N([C@H](C)CO)C[C@@H]1C	none
CCN(CC)C(=O)c1sc(NC(=S)Nc2ccc(Br)cn2)c(C(=O)OC)c1C	none
C[C@H](CO)N1C[C@H](C)[C@H](CN(C)C)OCCCC[C@H](C)Oc2ccc(NC(=O)C3CCCCC3)cc2C1=O	none
C=CCOC(=O)[C@H]1[C@@H]2C(=O)O[C@@H](c3ccccc3)[C@@H](c3ccccc3)N2[C@@H](c2ccc(OCCOC(=O)[C@H]3C[C@H]4C(=O)N5CCC[C@H]5C(=O)N4[C@H]3c3ccc(O)cc3)cc2)[C@]12C(=O)Nc1ccccc12	NFkB SMM active
c1ccc(-c2cn3c4ccccc4n(CCN4CCOCC4)c3n2)cc1	Myc binder active
NC(=O)NCC#Cc1ccc2c(c1)[C@]1(C(=O)N2)[C@H](C(=O)N2CCCCCCC2)[C@H]2C(=O)O[C@H](c3ccccc3)[C@H](c3ccccc3)N2[C@@H]1c1ccccc1OCCO	Myc binder active, mut p53 SMM active
C[C@H](CO)N1C[C@H](C)[C@@H](CN(C)C(=O)CCC(F)(F)F)OCCCC[C@H](C)Oc2ccc(NS(=O)(=O)c3ccccc3)cc2C1=O	none
COc1ccc(S(=O)(=O)N(C)CC(=O)O)cc1	Myc binder active
c1ccc(Cn2c(SCCN3CCOCC3)nc3ccccc32)cc1	Myc binder active
COC(=O)C(CC#Cc1ccc2c(c1)[C@]1(C(=O)N2)[C@H](C(=O)N2CCCCCCC2)[C@H]2C(=O)O[C@H](c3ccccc3)[C@H](c3ccccc3)N2[C@@H]1c1ccc(OCCO)cc1)C(=O)OC	mut p53 SMM active
C=C1C2=C(C(=O)N1OC)[C@H](O)[C@](C)(O)[C@H](CCCCC)O2	none
